# Experimental data from the supplement of paper PMC6555819.
# Experiments:
# Assay in all cases: PBM binding z-score (relative to random genomic background probes); higher = stronger binding; sequences stand for … in GC…GCGATTGACAGCGTAGAATGAAGG
# [1] = tested on: PPARg:RXRa DBDmut IVT, anti-RXR (DBD mutation: RXRa K156A/R161A, NR concentration 270 nM, RXRa partner concentration 90 nM)
# Method in brief: (§1)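 For binding z-scores, the reference was random background probes on custom Agilent 4×180K protein-binding microarrays. These arrays were incubated 1 h with ligand-free nuclear receptor dimers in PBS pH 7.4, 2% milk, 0.02% Triton X-100, 1 mM DTT, 0.2 mg/mL BSA and 0.4 mg/ml salmon testes DNA. Fluorescence was scanned after antibody detection of each partner (one per run) and regression-normalized.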
# [2] = tested on: PPARg:RXRa IVT, anti-PPARg (NR concentration 270 nM, RXRa partner concentration 90 nM)
# Method in brief: as §1
# [3] = tested on: PPARg DBDmut:RXRa IVT, anti-PPARg (DBD mutation: PPARg1 K132A/R137A, NR concentration 270 nM, RXRa partner concentration 90 nM)
# Method in brief: as §1
# [4] = tested on: PPARg DBDmut IVT, anti-PPARg (DBD mutation: PPARg1 K132A/R137A, NR concentration 270 nM)
# Method in brief: as §1
# [5] = tested on: PPARg homodimer (NR concentration 180 nM)
# Method in brief: as §1
# [6] = tested on: PXR:RXRa (NR concentration 270 nM, RXRa partner concentration 90 nM)
# Method in brief: as §1
# [7] = tested on: PXR homodimer (NR concentration 270 nM)
# Method in brief: as §1
# [8] = tested on: RARa:RXR (NR concentration 270 nM, RXRa partner concentration 90 nM)
# Method in brief: as §1
# [9] = tested on: RARa homodimer (NR concentration 270 nM)
# Method in brief: as §1
# [10] = tested on: RARb:RXRa (NR concentration 270 nM, RXRa partner concentration 90 nM)
# Method in brief: as §1
# [11] = tested on: RARb homodimer (NR concentration 270 nM)
# Method in brief: as §1
# [12] = tested on: RARg:RXRa (NR concentration 270 nM, RXRa partner concentration 90 nM)
# Method in brief: as §1
# [13] = tested on: RARg homodimer (NR concentration 270 nM)
# Method in brief: as §1
# [14] = tested on: RXRa DBDmut IVT, anti-RXR (DBD mutation: RXRa K156A/R161A, NR concentration 90 nM)
# Method in brief: as §1
# [15] = tested on: RXRa homodimer (NR concentration 180 nM)
# Method in brief: as §1
# [16] = tested on: THRa:RXRa (NR concentration 90 nM, RXRa partner concentration 90 nM)
# Method in brief: as §1
# [17] = tested on: THRa homodimer (NR concentration 90 nM)
# Method in brief: as §1
# [18] = tested on: VDR homodimer (NR concentration 270 nM)
# Method in brief: as §1
Sequence,PBM binding z-score [1],PBM binding z-score [2],PBM binding z-score [3],PBM binding z-score [4],PBM binding z-score [5],PBM binding z-score [6],PBM binding z-score [7],PBM binding z-score [8],PBM binding z-score [9],PBM binding z-score [10],PBM binding z-score [11],PBM binding z-score [12],PBM binding z-score [13],PBM binding z-score [14],PBM binding z-score [15],PBM binding z-score [16],PBM binding z-score [17],PBM binding z-score [18]
GGAACCAGGGCAAAGTTGATAGCATCTGTCGACG,4.31,4.92,0.131,1.82,1.1,0.754,0.639,0.798,0.36,2.22,1.67,1.34,1.41,1.03,1.12,1.18,0.549,0.747
AACTCTAGGTAAAAGTTCAGTGAATCCCGAGGAT,2.73,3.74,1.15,0.487,1.93,1.83,1.06,1.75,0.344,2.42,2.27,1.77,1.69,0.858,1.76,1.22,0.014,1.4
TAGCCTAGGTAATGCGGGCCAGTATAGTGTCGGC,0.0726,0.795,-0.707,-0.721,-1.01,-0.858,-1.13,-0.925,-1.12,-0.447,-0.521,-0.6,-0.559,-1.3,-0.499,-0.418,-0.74,-0.784
CAGCCTAGGTCAGGGCCAGTTTAGGAGGAACGTT,1.5,1.79,-1.02,-1.5,0.437,1.03,-0.16,1.32,-0.133,3.41,2.63,3.06,3.48,0.133,1.63,2.2,0.659,-0.142
CGAACTAGGTCATCCAGGACACTGAATACATTGA,8.38,8.23,3.17,1.12,2.19,2.31,1.65,2.99,1.29,3.98,3.19,4.13,4.86,2.38,3.13,4.19,3,3.09
AGAATCAGGTTATTAAGATCAGGGAATTGCGGTC,2.96,2.28,0.999,0.854,1.29,0.516,0.602,0.644,1.45,1,0.785,0.291,0.541,0.627,0.596,1.21,0.84,0.616
CGTCATAGTTCAAGGTAACGTAACAGAAAGCAGC,0.329,0.799,0.676,1.29,1.19,1.39,0.511,1.43,0.512,3.34,2.2,2.96,3.42,2.26,1.99,2.32,1.16,0.917
